Bioassay records: PubChem, National Center for Advancing Translational Sciences (NCATS)
ALOX12 inh – inhibitors of human 12S-lipoxygenase ALOX12. purified 12hLO, xylenol orange hydroperoxide absorbance. 580,000 compounds, 1.1% hits. Potency, µM (titrated, usually from 108 µM), without a hit: at the highest dose activity change, negative = inhibition, usual class: inhibitors. P18054. AID 1671190
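Hydroperoxide product was detected by ferrous iron/xylenol orange as the 573 to 405 nm absorbance ratio. Arachidonic acid at 40 uM (final) was turned over for 30 min at room temperature by 150 nM human 12hLO, pH 7.0 Hepes buffer, after 15 min compound preincubation.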
RORgamma inh – ROR gamma (mouse) transcription inhibition; P51450; Drosophila S2 Gal4-RORgamma UAS-luciferase reporter, 20 h; Potency, µM (series often up to 53.6 µM), for inactives: at the highest dose activity change, negative = inhibition, usual class: inhibitors; 310,000 compounds, 5.4% hits; AID 2551; note: nearly all actives have a fitted effect of over 60% in size
Target sequence (P51450 whole entry, looked up, the tested form may be a part): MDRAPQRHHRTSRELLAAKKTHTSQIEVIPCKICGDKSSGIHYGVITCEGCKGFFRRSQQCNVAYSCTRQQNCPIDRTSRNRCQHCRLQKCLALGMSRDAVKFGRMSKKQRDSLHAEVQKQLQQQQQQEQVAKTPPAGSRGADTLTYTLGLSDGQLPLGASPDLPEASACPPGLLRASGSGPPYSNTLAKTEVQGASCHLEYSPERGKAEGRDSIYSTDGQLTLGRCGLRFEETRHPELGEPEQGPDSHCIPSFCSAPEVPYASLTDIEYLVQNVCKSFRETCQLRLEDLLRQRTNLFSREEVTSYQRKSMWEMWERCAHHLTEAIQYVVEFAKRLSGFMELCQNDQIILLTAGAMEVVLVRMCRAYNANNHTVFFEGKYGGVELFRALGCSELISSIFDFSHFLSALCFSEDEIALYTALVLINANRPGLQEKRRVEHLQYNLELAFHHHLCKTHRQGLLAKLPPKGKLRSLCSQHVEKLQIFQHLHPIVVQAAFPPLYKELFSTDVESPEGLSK
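Schneider cells (Drosophila), stable Gal4 DBD–ROR gamma + UAS-luc; 1 hr cmpd preincubation; Cu2+ induction 700 uM final; 20 hr ambient; luminescence.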
ELG1 repair inh – ELG1-dependent DNA repair inhibition; HEK293T ELG1-luciferase reporter, luminescence, 16 h; DNA damage induced by 5-fluorouridine; Potency, µM (top dose mostly 46.1 µM), inactives show top-dose activity change, negative = inhibition, hits mostly inhibitors; 330,000 compounds, 2.3% hits; note: nearly all actives have a fitted effect of over 55% in size
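Overnight (16 hr) co-exposure of 2,000 cells/well to 5-fluorouridine and compound at 37 °C preceded detection. Luciferase was quantified via ONE-Glo luminescence; loss of signal denotes inhibition.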
DT40 TDP1 CPT – DT40-hTDP1 cell growth loss with CPT. chicken DT40 Tdp1-/-;hTDP1 cells + 20 nM CPT, ATP luminescence, 48 h. Potency, µM (highest dose often 46.2 µM), for inactives: at the highest dose activity change, negative = growth inhibition, usual class: inhibitors. 420,000 compounds, 12% hits; note: nearly all actives have a fitted effect of over 55% in size
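Cell growth measured by CellTiter-Glo luminescence after a minimum 48 h, 37 C compound exposure with 20 nM CPT in Tdp1-knockout DT40 cells stably expressing hTDP1, seeded 400/well; qHTS titration format.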
Gal4-VP16 FLuc – inhibits Gal4-VP16 luciferase reporter, ROR gamma counter-screen | Drosophila S2 Gal4-VP16 UAS-luciferase, luminescence, 20 h | Potency, µM (doses to about 53.6 µM), inactives show at the highest dose activity, negative = inhibition, most hits filed as inhibitors | 310,000 compounds, 3.5% hits;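 note: Gal4-VP16 expression switched on by copper sulfate through the metallothionein promoter; nearly all actives have a fitted effect of over 50% in size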
DT40 TDP1 no CPT – qHTS for Inhibitors of human tyrosyl-DNA phosphodiesterase 1 (TDP1): qHTS in cells in absence of CPT. Potency, µM (titrated, usually from 46.2 µM), without a hit: at the highest dose activity change, negative = growth inhibition, hits mostly inhibitors. DT40 Tdp1-/- hTDP1 cells, no CPT, ATP luminescence, 48 h. AID 686978, 2013. 420,000 compounds, 15% hits; note: nearly all actives have a fitted effect of over 55% in size
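No-CPT arm: Tdp1-/-;hTDP1 DT40 cells (400/well) plus compounds, incubated ≥48 hr at 37 °C. Readout CellTiter-Glo luminescence.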
Starred values were filed as active, the others as inactive; i = inactive; ? = inconclusive; · = not tested or not shown; [ ] = remark or other dose. A selection: hits, their analogues and other compounds. The true share with any hit is near 15%. Calls come from the whole dose curve; as a rule, active = well fitted curve in the direction sought with a large enough effect; inconclusive = small, poorly fitted or top-dose-only effect, or another doubt; inactive = no such curve, though single readings can be large; an effect the other way counts as inactive or inconclusive. % is set by controls: 0 for no effect and ±100 for the full control effect; potency is the fitted concentration of half-maximal effect.

SMILES	ALOX12 inh	RORgamma inh	ELG1 repair inh	DT40 TDP1 CPT	Gal4-VP16 FLuc	DT40 TDP1 no CPT
COc1ccc(/C=C(\C#N)c2nc3ccccc3n2C)c(OC)c1	-22%	·	·	?	·	?
O=C(NNC(=S)NC(=O)c1cccnc1)c1ccc(F)cc1	?	16µM*	?	-26%	?	?
C/C(=N\NC(=O)c1cc(-c2cccnc2)nc2ccccc12)c1ccccc1O	0%	?	?	4.6µM*	3%	3.7µM*
Cc1nnc([C@@H]2CC(F)(F)CN2C(=O)c2c(C)noc2C)o1	29%	·	·	·	·	·
CC(C)Cn1c(N)c(C(=O)COC(=O)c2ccc3ccccc3n2)c(=O)n(C)c1=O	0%	23%	?	16µM*	-19%	16µM*
COc1ccc2cc(CCNC(=O)c3cccc([N+](=O)[O-])c3)c(=O)[nH]c2c1	-21%	-17%	?	23µM*	0%	?
Clc1ccc(C2=NN(c3ccccc3)C(c3ccco3)C2)cc1 (configuration not stated)	0%	16%	?	3%	-2%	-16%
COC(=O)c1cc2c(Cl)c(Cl)ccc2[nH]1	-31%	·	·	·	·	·
CC(C)(C)C1CCC(CN2C(Nc3ccccc3)=NC[C@@H]2Cc2ccccc2)CC1 (some centres not stated)	?	·	-9%	23µM*	·	13µM*
CCc1cccc(NC(=O)C2CCCN(c3ncnc4onc(-c5ccc(F)cc5)c34)C2)c1 (configuration not stated)	3%	·	·	13µM*	·	10µM*
CCOc1ccc(Nc2nc3ccccc3c3nnc(CC)n23)cc1	-9%	·	·	15µM*	·	10µM*
Clc1ccc(CSc2cc(-c3ccccc3)c3ccccc3n2)cc1	-6%	·	·	·	·	·
CO/N=C/c1ccc(N2CCN(C(=O)c3ccc(C)cc3)CC2)c([N+](=O)[O-])c1	-6%	?	21µM*	18µM*	?	15µM*
O=C(CCN1CCN(c2ccccc2F)CC1)c1ccc(Br)cc1	·	?	1%	2.6µM*	?	2.9µM*
O=C(c1cnn(C(=O)COc2ccc(Cl)cc2)c1)c1ccccc1O	5%	?	?	-10%	-4%	?
Cc1ccc(/C=N/N2CCN(c3ccncc3S(=O)(=O)N3CCCCC3)CC2)cc1	17%	1%	-1%	?	-1%	?
COC(=O)/C=C1\S/C(=N/N=C/c2ccco2)NC1=O	-12%	7.1µM*	12%	-5%	-16%[10 µM]	3%
CCCCCCCCN1C(=O)[C@H](CC(=O)NCc2cccs2)C[C@@]2(C(=O)OCC)CCCC=C12	-19%	·	·	?	·	16µM*
CC(=O)Oc1cc(O)c2c(=O)c(OC(C)=O)c(-c3ccc(OC(C)=O)c(OC(C)=O)c3)oc2c1	·	·	·	?	·	21µM*
Cc1cc(COc2ccc(S(=O)(=O)c3ccccc3)cc2)on1	13%	·	·	·	·	·
O=C(CN1CCN(S(=O)(=O)c2ccc3ccccc3c2)CC1)Nc1ccc2c(c1)CCC2	2%	?	?	23µM*	6%	?
COc1ccc(CCN(Cc2ccccn2)C(=S)Nc2ccccc2Cl)cc1OC	?	10µM*	?	1%	?	-22%
CCCCN(C)C(=O)CN1C(=O)NC2(CCOCC2)C1=O	26%	·	·	·	·	·
CN1C(=O)c2ccccc2C1=O	-9%[57.4 µM]	·	·	?	·	-24%[92.5 µM]
CCOc1cc(NC(=S)NCCOC)c(OCC)cc1NC(=O)c1cccs1	-20%	14µM*	-8%	15%	?	-14%
SMILES	ALOX12 inh	RORgamma inh	ELG1 repair inh	DT40 TDP1 CPT	Gal4-VP16 FLuc	DT40 TDP1 no CPT
COc1ccc(Nc2ncc(C(=O)N3CCN(Cc4ccccc4)CC3)c3ccccc23)cc1	1%	-2%	16µM*	18µM*	1%	?
Cc1noc(-c2cn(C3CCN(C(=O)c4cccc(F)c4)CC3)nn2)n1	13%	·	·	·	·	·
COc1ccc(OC)c(Nc2nc(NCCO)c3ccccc3n2)c1	?	?	?	?	-3%	16µM*
N#C/C(=C\C=C\c1ccccc1)C(=O)NCc1cccnc1	20%	-31%	?	26µM*	19%	29µM*
COc1ccc(CCNC(=O)c2csc(NC3CC3)n2)cc1OC	8%	·	·	·	·	·
COc1ccc(COc2cccc(C=O)c2)cc1	16%	·	?	3.7µM*	·	4.6µM*
CCOC(=O)C1=C(COc2ccccc2)NC(=O)NC1c1ccc(Br)cc1 (configuration not stated)	-10%	32%	-8%	18µM*	-18%	16µM*
Cc1cc(C)c(C)c(S(=O)(=O)ON2C(=O)c3ccccc3C2=O)c1C	-26%	?	?	2.6µM*	13µM*	2.3µM*
CC(=O)OC1(C(C)=O)CCC2C3CC(C(F)(F)F)C4=CC(=O)CCC4(C)C3CCC21C (configuration not stated)	3%	·	·	?	·	13µM*
CC(C)(C)C1CCC(=NNc2ccc(S(N)(=O)=O)cc2[N+](=O)[O-])CC1 (configuration not stated)	-26%	0%	9%	16µM*	?	21µM*
COc1ccc2c(c1)c(C(C(=O)O)N1CCN(Cc3ccccc3)CC1)cn2CC(=O)O (configuration not stated)	1%	·	·	·	·	·
COc1ccc(N2CCC(N)C2=O)cc1 (configuration not stated)	33%	·	·	·	·	·
CN(C)c1nc(Nc2ccc(F)cc2)nc(Oc2ccc(F)cc2)n1	-3%	57%	-27%	?	-13%	?
O=C(O)c1cccc(NC(=S)NC(=O)c2cccc(OCc3ccccc3)c2)c1	i	-6%	?	-5%	3%	9%
